This is a sample that favours compounds with a hit; in the whole collection about 2.1% have one here.
FUS suppressor: suppressors of FUS proteinopathy in yeast | 390,000 compounds, 0.24% hits | AID 1347120 | S. cerevisiae FUS-expressing, growth rescue, OD600, 24 h | Potency, µM (highest dose often 76.6 µM), most hits filed as activators;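 note: plate controls were DMSO vehicle for no effect and reference control for full effect; nearly all actives have a fitted effect of over 55% in size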
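Absorbance at 600 nm, taken 24hr after compound addition, measured rescue of FUS-yeast growth at 30C. Induction used 2% galactose with seeding at OD 0.005. Controls: CP55940 from 92uM final, DMSO only.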
TDP43 rescue: rescues yeast growth from TDP-43 toxicity; TDP-43 expressing yeast growth rescue, BacTiter-Glo, 24 h; Potency, µM (doses to about 46.1 µM), for the others: at the highest dose growth rescue (activation), usual class: activators; 410,000 compounds, 1.8% hits; note: % of control where 0% means no effect; nearly all actives have a fitted effect of over 50% in size
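Growth rescue of TDP-43-toxic yeast measured as ATP luminescence (BacTiter-Glo). Cells grown to mid-log in raffinose, induced in galactose at OD600=0.02, exposed to compound 24 hr at 30 deg C.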
Abeta yeast res: A-beta toxicity reversal in yeast. yeast expressing A-beta42, growth rescue, OD600, 48 h; response scale: 0% DMSO, 100% iron-clioquinol control. Potency, µM (titrated, usually from 46.1 µM), most hits filed as activators. 410,000 compounds, 0.063% hits; note: nearly all actives have a fitted effect of over 55% in size
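Growth rescue measured by 600 nm absorbance after 48 h yeast culture at 30 C with compound. Values normalized between DMSO and an equimolar ferric chloride plus clioquinol control.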
aSyn rescue: inhibitors of alpha-synuclein toxicity in yeast | Yeast expressing alpha-synuclein, growth rescue, BacTiter-Glo, 24 h | AID 652106 | Potency, µM (titrated, usually from 46.1 µM), for the others: at the highest dose growth rescue (activation), most hits filed as activators | 370,000 compounds, 0.14% hits; note: % of control where 0% means no effect; nearly all actives have a fitted effect of over 65% in size
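Screening used galactose-induced yeast with toxic alpha-synuclein levels, exposed to compound for 24 hr at 30 deg C. Cell growth, read with BacTiter-Glo luminescence, gave the measured signal.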
* hit, by the source's call; i = inactive; ? = inconclusive; nt = no result given; [ ] = another dose, or the depositor's remark. Calls come from the whole dose curve; as a rule, active = well fitted curve in the direction sought with a large enough effect; inconclusive = small, poorly fitted or top-dose-only effect, or another doubt; inactive = no such curve, though single readings can be large; an effect the other way counts as inactive or inconclusive. Potency is the fitted concentration of half-maximal effect.

SMILES	FUS suppressor	TDP43 rescue	Abeta yeast res	aSyn rescue
COc1ccc(NC(=O)c2cc(-c3cc(F)ccc3OC)n[nH]2)c(C)c1	i	22µM*	i	-2%
Cc1cn([C@H]2C[C@H](O)[C@@H](/C=C/C(=O)NCCc3ccc4c(c3)OCO4)O2)c(=O)[nH]c1=O	i	24%	i	-11%
COc1ccc(C)cc1NC(=O)CSc1nnc(COc2ccc(C)cc2)n1Cc1ccco1	i	16µM*	i	1%
CCOC(=O)c1sc2ncnc(NCc3ccco3)c2c1C	i	20µM*	?	3%
Cc1ccc(C)c(NC(=O)CCC(=O)OC(C(=O)c2ccccc2)c2ccccc2)c1 (centres undefined)	i	?	i	10%
CCNC(=O)O/N=C1\CCCCC1c1ccc([N+](=O)[O-])cc1[N+](=O)[O-] (centres undefined)	i	14µM*	i	-5%
COc1cccc(-c2cccc(-c3nc(C(=O)Nc4ccc(-c5ccccc5)cc4)cc4c3[C@H](CCO)N(S(=O)C(C)(C)C)C4)c2)c1 (some centres undefined)	28µM*	0%	i	-15%
CC(=O)c1cc(CN2C(=O)c3ccccc3C2=O)cs1	i	14µM*	i	21%
Nc1ncnc2c1ncn2C1O[C@H](CO)[C@@H](O)[C@@H]1O (some centres undefined)	i	8%	i	-1%
O=C(CN1N=C(c2ccc(Cl)cc2)CCC1=O)NCCc1ccc(Cl)cc1	?	22µM*	?	nt
COCCCN(Cc1ccco1)C(=O)c1cc2c(s1)-c1ccccc1OC2	?	22µM*	i	2%
COc1ccc(NC(=O)c2nn(C)c3c2CSc2ccc(C)cc2-3)cc1OC	i	22µM*	i	nt
CC(=O)Nc1ccc(C(=O)O)cc1	i	12%	i	-3%
COc1ccccc1N1CCN(C2CC(=O)N(c3cccc(Br)c3)C2=O)CC1 (centres undefined)	i	27%	i	-70%
CCN(c1ccccc1)S(=O)(=O)c1ccc(Cl)c(NC(=O)CN2C(=O)NC3(CCCC3)C2=O)c1	?	2%	i	9%
Cc1cccc(-n2nnc(C(=O)NCc3ccccc3)c2N)c1	i	25%	i	-9%
O=S(=O)(c1ccc(NCc2ccccc2)cc1)N1CCOCC1	nt	?	i	11%
COCc1c(Br)c(C)nc2sc3c(=O)n(-c4cccc(Br)c4)nnc3c12	i	-3%	i	nt
COc1ccc(N(C(=O)c2snc(C(N)=O)c2N)C(C(=O)NC2CCCC2)c2ccc3ncccc3c2)cc1 (centres undefined)	28µM*	-20%	i	-5%
COC(=O)c1ccc(COC(=O)CCS(=O)(=O)c2ccc(C)cc2)cc1	i	-9%	i	1%
O=C(OCC(=O)N1CCCc2ccccc21)c1ccccc1[N+](=O)[O-]	nt	35µM*	i	6%
Cc1sc2nc(-c3cccnc3)nc(Cl)c2c1-c1ccccc1	nt	25µM*	i	-23%
CCCN1CCOC(CC(=O)Nc2ccc([N+](=O)[O-])cc2)C1=O (centres undefined)	i	20µM*	i	3%
CCc1ccc2nc(N3CCN(C(=O)c4ccccc4)CC3)sc2c1	i	11µM*	i	nt
O=[N+]([O-])c1ccc(/C=[N+](\[O-])CCO)o1	i	11µM*	i	22%
SMILES	FUS suppressor	TDP43 rescue	Abeta yeast res	aSyn rescue
O=C(COC(=O)/C=C/c1ccco1)Nc1cc(S(=O)(=O)N2CCOCC2)ccc1Cl	i	6%	i	0%
COc1ccc(F)cc1S(=O)(=O)NCCc1csc2nc(-c3cccc(C)c3)nn12	?	10%	i	nt
Nc1ccc(-c2nc3ccc(-c4nc5ccc(N)cc5[nH]4)cc3[nH]2)cc1	nt	nt	nt	-28%
Cc1ccc(S(=O)(=O)NCCc2csc(-c3cccc(F)c3)n2)cc1	i	18µM*	i	nt
CCCCc1ccc(NC(=S)NCC2CCCO2)cc1 (centres undefined)	i	-3%[0.397 µM]	13µM*	-12%
CC(=O)Nc1cccc(NC(=O)C(=O)NCC(c2ccco2)N2CCc3ccccc3C2)c1 (centres undefined)	i	-26%	i	-6%
COc1ccc(CCN2C(=O)N(c3cccc(C)c3)C(=O)C2CC(=O)Nc2ccccc2)cc1OC (centres undefined)	?	-8%	i	nt
O=C(COc1ccccc1)Nc1nnc(-c2ccc3c(c2)CCCC3)o1	i	11µM*	?	10µM*
COc1ccc(-c2nc3c4ccccc4ccn3c2Cc2ccc(C)cc2)cc1OC	i	10µM*	i	22%

Screens as filed in PubChem.
